Data from PubChem BioAssay (NCATS).
Records with an inconclusive call do not appear. The source made the active and inactive calls. Calls follow the shape of the dose curve; as a rule, active = well fitted curve in the direction sought with a large enough effect; inconclusive = small, poorly fitted or top-dose-only effect, or another doubt; inactive = no such curve, though single readings can be large; an effect the other way counts as inactive or inconclusive.

Legend:
[1] = qHTS of pediatric cancer cell lines to identify multiple opportunities for drug repurposing: Primary screen for control Hh wild type fibroblast cells (AID 1347106); settings: Hh wild-type fibroblast viability, CellTiter-Glo luminescence, 48 h; series mostly up to 46 µM;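 also: a drop in luminescence marks cytotoxicity and a rise apparent proliferation; nearly all actives have a fitted effect of over 55% in size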
Procedure, shortened: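 Cells (500-1,000/well) in growth media were settled 5 h at 37 degrees C, then given compounds for 48 h. Viability was read as CellTiter-Glo luminescence. Primary runs used MIPE at 11 points (0.78 nM-46 µM) and NPC at 8 points (0.59 nM-46 µM); follow-ups used 11 points.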

[2] = qHTS of pediatric cancer cell lines to identify multiple opportunities for drug repurposing: Primary screen for Rh30 cells (AID 1347107); settings: Rh30 rhabdomyosarcoma viability, CellTiter-Glo luminescence, 48 h; series mostly up to 46 µM; also: nearly all actives have a fitted effect of over 75% in size
Procedure, shortened: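 Viability after 48 h compound treatment at 37C, 500-1,000 cells/well, read as ATP luminescence with CellTiter-Glo. Primary screens used 11-point (MIPE, 0.78 nM-46 µM) or 8-point (NPC, 0.59 nM-46 µM) final concentrations; follow-up screens used 11-point dilutions.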

[3] = qHTS of pediatric cancer cell lines to identify multiple opportunities for drug repurposing: Primary screen for Rh41 cells (AID 1347108); settings: Rh41 rhabdomyosarcoma viability, CellTiter-Glo luminescence, 48 h; series mostly up to 46 µM;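 also: luminescence drop marks cytotoxic hits; nearly all actives have a fitted effect of over 70% in size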
Procedure, shortened: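 Readout: CellTiter-Glo luminescence, 48 h treatment. Controls DMSO (neutral) and bortezomib 2.3 µM final (positive). Potency and efficacy taken from primary-screen concentration-response curves.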

Measured: outcome

CCCCCCCCCCCCCCCCCCO
inactive: all assays above

c1ccc2[nH]ccc2c1
inactive: all assays above

Cc1cccc(Nc2ccccc2C(=O)O)c1C
inactive: all assays above

CC(=O)NS(=O)(=O)c1ccc(N)cc1
inactive: all assays above

CCCCOC(=O)c1ccc(N)cc1
inactive: all assays above

CCN(CC)CCc1nc(-c2ccccc2)no1
inactive: all assays above

CC1CC(OC(=O)c2ccccc2O)CC(C)(C)C1 (stereo not drawn)
inactive: all assays above

CCN1CC(CCN2CCOCC2)C(c2ccccc2)(c2ccccc2)C1=O (stereo not drawn)
inactive: all assays above

Cc1c(NC(=O)c2cccnc2)c(=O)n(-c2ccccc2)n1C
inactive: all assays above

NNc1nnc(NN)c2ccccc12
inactive: all assays above

CC(=O)Nc1cccc(O)c1
inactive: all assays above

Nc1ncnc(Nc2ccccc2)n1
inactive: all assays above

CCCNC(C)C(=O)Nc1c(C)csc1C(=O)OC (stereo not drawn)
inactive: all assays above

CCc1nnc(NS(=O)(=O)c2ccc(N)cc2)s1
inactive: all assays above

CN[C@@H]1[C@H](O)[C@H](NC)[C@H]2O[C@@]3(O)C(=O)C[C@@H](C)O[C@H]3O[C@@H]2[C@H]1O
inactive: all assays above

CCN(CC)C(=O)c1cccc(C)c1
inactive: all assays above

O=c1[nH]c2cc(C(F)(F)F)c(N3CCOCC3)cc2n(CP(=O)(O)O)c1=O
inactive: all assays above

CCC(C)(CN(C)C)OC(=O)c1ccccc1 (stereo not drawn)
inactive: all assays above

CCN(CC)CCOC(=O)C(c1ccccc1)c1ccccc1
inactive: all assays above

NS(=O)(=O)c1ccc(C(=O)O)cc1
inactive: all assays above

CC(=O)N(CC(O)CO)c1c(I)c(C(=O)NCC(O)CO)c(I)c(C(=O)NCC(O)CO)c1I (stereo not drawn)
inactive: all assays above

C1CCN2C[C@@H]3C[C@@H](CN4CCCC[C@@H]34)[C@H]2C1
inactive: all assays above

O=C(OOC(=O)c1ccccc1)c1ccccc1
inactive: all assays above

C/C(=C(\CCO)SS/C(CCO)=C(\C)N(C=O)Cc1cnc(C)nc1N)N(C=O)Cc1cnc(C)nc1N
inactive: all assays above

CN/C(=C\[N+](=O)[O-])NCCSCc1csc(CN(C)C)n1
inactive: all assays above

CC1CCc2cc(F)cc3c(=O)c(C(=O)O)cn1c23 (stereo not drawn)
inactive: all assays above

O=c1[nH]c(=O)c2ccccc2o1
inactive: all assays above

OC[C@@H](O)[C@@H](O)[C@H](O)[C@H](O)CO
inactive: all assays above

COc1ccc(Cc2cnc(N)nc2N)cc1OC
inactive: all assays above

O=C(O)CCCc1ccccc1
inactive: all assays above

CN[C@@H]1[C@@H](O)[C@@H](O[C@@H]2[C@H](O)[C@H](O[C@H]3OC(CN)=CC[C@H]3N)[C@@H](N)C[C@H]2N)OCC1(C)O (stereo partly drawn)
inactive: all assays above

COC(=O)N/N=C/c1c[n+]([O-])c2ccccc2[n+]1[O-]
inactive: all assays above

C[C@@H]1CCC[C@H](C)N1
inactive: all assays above

C[C@]1(Cn2ccnn2)[C@H](C(=O)O)N2C(=O)C[C@H]2S1(=O)=O
inactive: all assays above

C[C@@H]1O[C@@H](OC[C@H]2O[C@@H](Oc3c(-c4ccc(O)c(O)c4)oc4cc(O)cc(O)c4c3=O)[C@H](O)[C@@H](O)[C@@H]2O)[C@H](O)[C@H](O)[C@H]1O
inactive: all assays above

CCOC(=O)[C@H](CCc1ccccc1)N[C@@H](C)C(=O)N1Cc2cc(OC)c(OC)cc2C[C@H]1C(=O)O
inactive: all assays above

CCCCCCCCCCCCCCCCC(C(=O)O)C(O)(CC(=O)O)C(=O)O (stereo not drawn)
inactive: all assays above

O=C(O)c1ccc(OCCCOc2ccc(C(=O)O)cc2)cc1
inactive: all assays above

CC(C)CCCC(C)CCCC(C)CCCCC(C)CCCC(C)CCCC(C)C (stereo not drawn)
inactive: all assays above

NC(=O)CCCCC1CCSS1 (stereo not drawn)
inactive: all assays above

COCC(=O)Nc1c(I)c(C(=O)NCC(O)CO)c(I)c(C(=O)N(C)CC(O)CO)c1I (stereo not drawn)
inactive: all assays above

C[n+]1ccccc1/C=N/O
inactive: all assays above

CCOc1ccccc1O[C@H](c1ccccc1)[C@H]1CNCCO1
inactive: all assays above

Cc1cc(C)c(NC(=O)CN(CC(=O)O)CC(=O)O)c(C)c1Br
inactive: all assays above

CC(O)CCCCn1c(=O)c2c(ncn2C)n(C)c1=O (stereo not drawn)
inactive: all assays above

CCOC(=O)OC(C)OC(=O)[C@@H]1N2C(=O)[C@@H](NC(=O)[C@H](N)c3ccccc3)[C@H]2SC1(C)C (stereo partly drawn)
inactive: all assays above
